Out of some 330,000 compounds screened, about 670 (0.2%) were called active. The sample holds actives, similar compounds and a random draw of the others, so the mix is not that of the screen. Unmarked numbers belong to inactive results.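 The calls were made as follows: active = activity change below a set negative limit, meaning inhibition stronger than a set level (cut at about -70% in these data); inconclusive = activity change between two set negative limits; inactive = the rest.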
% is scaled to controls: 0 for no effect and ±100 for the full control effect.

In the test the target is Thyrotropin receptor (Homo sapiens) (UniProt P16473). Put plainly: Antagonists of the Thyroid Stimulating Hormone Receptor: HTS campaign. The following applies: TSHR-expressing cells, TSH-stimulated cAMP HTRF, 2 h; at 11.5 µM; stronger effect = lower value. From the text: The thyroid-stimulating hormone receptor (TSHR) is a member of the 7 trans-membrane-spanning receptor (7TMR) family of cell surface receptors. TSHR-mediated hyperthyroidism is important in thyroid pathology. The development of small molecule antagonists of TSHR may lead to therapeutic approaches for TSHR-mediated hyperthyroidism caused by constitutively activating mutations or stimulating auto-antibodies associated with Graves' disease. Graves' disease is the leading cause of hyperthyroidism and is caused by autoantibodies that stimulate TSHR (TsAbs) causing thyroid growth and unregulated overproduction of thyroid hormones and existing treatments have liabilities (agranulocytosis). In addition, TSHRs are known to be expressed in multiple extrathyroidal tissues including bone, brain, kidney, testis, fat and cells of the immune system but the role of the TSHR in these tissues is not clear. Therefore, TSHR antagonists/inverse agonists could be used as probes of extrathyroidal TSHR function. Finally, TSHR inverse agonists, which are a subclass of antagonists that inhibit agonist-independent (or basal or constitutive) TSHR signaling, could be used to inhibit TSH-independent signaling in patients with recurrent or metastatic thyroid cancer who are receiving thyroid hormone to suppress TSH. In collaboration between scientist from the NCGC and the NIDDK, a miniaturized HTRF high-throughput screen was developed. It's a cell based assay, where an anti cAMP antibody contains a fluorescent cryptate tag (excitation 337 nm; emission 620 nm) and the acceptor is cAMP-d2 (excitation 620 nm; emission 665 nm). When antibody and cAMP-d2 interact and are excited by a 337 nm light, a FRET occurs resulting in emission at 665 nm. The assay is competition between cAMP-d2 and cAMP (from the cell lysate). The homogeneous protocol allows for one step dispense after stimulation that is automation friendly. NIH Chemical Genomics Center [NCGC] NIH Molecular Libraries Probe Centers Network [MLPCN] MLPCN Grant: MH090855-01 Assay Submitter (PI): Marvin Gerhengorn
Chain of Thyrotropin receptor (Homo sapiens) (P16473 whole entry, looked up): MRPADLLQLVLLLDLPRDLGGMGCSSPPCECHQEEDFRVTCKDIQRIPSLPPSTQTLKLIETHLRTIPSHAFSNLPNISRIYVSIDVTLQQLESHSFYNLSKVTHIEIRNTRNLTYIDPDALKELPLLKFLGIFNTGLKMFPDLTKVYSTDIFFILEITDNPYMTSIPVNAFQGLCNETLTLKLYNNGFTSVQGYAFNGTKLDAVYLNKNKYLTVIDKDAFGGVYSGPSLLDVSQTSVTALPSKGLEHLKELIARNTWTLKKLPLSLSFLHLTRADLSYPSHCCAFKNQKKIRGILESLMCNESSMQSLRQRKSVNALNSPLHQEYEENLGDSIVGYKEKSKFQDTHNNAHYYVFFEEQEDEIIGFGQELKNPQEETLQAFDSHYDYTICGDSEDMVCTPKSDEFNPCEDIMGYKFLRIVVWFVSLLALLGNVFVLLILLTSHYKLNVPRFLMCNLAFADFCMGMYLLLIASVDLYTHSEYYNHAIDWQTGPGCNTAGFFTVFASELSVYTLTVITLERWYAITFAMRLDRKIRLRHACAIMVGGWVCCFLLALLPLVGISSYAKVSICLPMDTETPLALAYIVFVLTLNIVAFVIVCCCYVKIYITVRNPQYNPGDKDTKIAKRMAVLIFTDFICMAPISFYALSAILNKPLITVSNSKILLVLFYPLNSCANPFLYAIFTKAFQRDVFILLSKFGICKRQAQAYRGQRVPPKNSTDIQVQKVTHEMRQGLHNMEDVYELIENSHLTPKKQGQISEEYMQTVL
1. 3ul of 200 TSHR freshly harvested cells/well are dispensed into a 1536 TC-treated white solid bottom plate. 2. Through pintool addition, 23nl of compounds and control in 100% DMSO are added to the plate. 3. Then 1ul of EC80 TSH (4nM final) is added to the plate. 4. Assay is incubated at 37 deg C for 2 hours. 5. 2ul of cAMP antibody diluted 1:20 in lysis buffer is added. 6. Immediately following, 2ul of d2 diluted 1:20 in HBSS is added seperately. 7. The assay is incubated for 30 minutes at ambient room temperature. 8. The result is obtained by using a ViewLux read-out with HTRF settings.
A general note: TR-FRET usually uses a lanthanide donor and a delayed reading to cut background.
Regarding `COc1cc(NC(=O)c2ccccc2NS(=O)(=O)c2ccc(Cl)s2)cc(OC)c1`, the activity change, negative = inhibition is -75.8% (active).
For the compound `CCN1C(=S)N[C@@H](c2cccc(C(F)(F)F)c2)C(C(=O)OC)=C1C`, the activity change, negative = inhibition was 0.624%.
Then `NC(=O)COC(=O)c1cc(S(=O)(=O)N2CCN(c3ccccc3)CC2)ccc1Cl`, with -4.47%.
For `Cc1c(NC(=O)Nc2ccccc2Cl)sc(=S)n1C`, the activity change, negative = inhibition was 46.2%.
In the case of `CC(CCc1ccccc1)NCC(O)c1cccc([N+](=O)[O-])c1` (stereo not given), the activity change, negative = inhibition was 9.45%.
`CC(C)(O)C#Cc1ccc(C(=O)N2CCC(C(N)=O)(N3CCCCC3)CC2)cc1`: the activity change, negative = inhibition is 2.47%.
With `CC(C)C[C@H](NC(=O)[C@H](O)[C@H](N)Cc1ccccc1)C(=O)O`, the activity change, negative = inhibition was -6.27%.
Then `CNC(=S)N1CCC(NC(=O)C(Cc2ccc(F)cc2)NC(C)=O)CC1` (stereo not given), with -6.46%.
Turning to `COc1cc(OC)cc(C(=O)NNC(=O)CNC(=O)c2ccc(Br)o2)c1`, the activity change, negative = inhibition is -4.32%.
Under `CS(=O)(=O)N(CC(=O)N/N=C/c1ccccn1)c1ccc(Oc2ccccc2)cc1` stands -9.31%; under `COc1ccccc1C(=O)NCCC(=O)N(C)Cc1cccnc1`, 9.57%.
Consider `O=c1cc(-c2ccccc2)[nH]c2nc(Cl)ccc12`, for which the activity change, negative = inhibition was -13.7%.
`CN(CC(=O)Nc1cccc(F)c1)C(=O)C1CC(=O)N(CCc2ccccc2)C1` (stereo not given): the activity change, negative = inhibition is 8.3%.
`O=C(Nn1c(SCc2ccc([N+](=O)[O-])cc2)nc2ccccc2c1=O)c1ccc(F)cc1`: the activity change, negative = inhibition is -74.2% (active).
As for `O=C1NC2(CCCCCC2)C(=O)N1CCS(=O)(=O)Oc1ccccc1`, the activity change, negative = inhibition is -2.81%.
As for `C/C(CCC(=O)OC[C@H]1O[C@H](C#Cc2ccccc2)C=C[C@@H]1Oc1ccc(C)cc1)=N\OC[C@@H](O)[C@H]1O[C@@H]2OC(C)(C)O[C@@H]2[C@H]1O`, the activity change, negative = inhibition is -3.15%.
On to `[O-][n+]1onc2c1CCc1[nH]c(-c3ccccc3)nc1-2`, for which the activity change, negative = inhibition was -36.4%.
With `CSc1ccccc1N1CCN(CCCCCC(=O)NC2CCCc3ccccc32)CC1` (stereo not given), the activity change, negative = inhibition is -13.5%.
Turning to `CCCCN(C(=O)c1ccc2ccccc2c1)c1c(N)n(CCCC)c(=O)[nH]c1=O`, the activity change, negative = inhibition was -8.5%.
`COC(=O)c1ccc(S(=O)(=O)N2CCC(c3nc4ccccc4o3)CC2)cc1`: the activity change, negative = inhibition was -1%.
In the case of `COc1ccc(S(=O)(=O)NC2(C(F)(F)F)N=C3SCCN3C2=O)cc1` (stereo not given), the activity change, negative = inhibition was 17.4%.
Regarding `COc1ccc(N(CC(=O)NCc2ccc(F)cc2)C(=O)CCC(=O)Nc2nccs2)cc1`, the activity change, negative = inhibition was -77.8% (active).
Consider `CC/C(=N/Nc1ccccc1)c1cnnc(SC)n1`, for which the activity change, negative = inhibition was -5.85%.
Then `Cc1occc1-c1nnc(SCC(=O)NC2CCCCC2)o1`, with -3.93%.
With `O=P(O)(CN1CCCCCC1)C1Cc2ccccc2C1`, the activity change, negative = inhibition was 34.6%.
In the case of `CCOCCCNC(=O)C(NC(=O)c1ccc(=O)[nH]c1)c1ccc(Cl)cc1` (stereo not given), the activity change, negative = inhibition was -71.3% (active).
As to `O=C(Cc1c(F)cccc1Cl)Nc1ncc([N+](=O)[O-])s1`, the activity change, negative = inhibition was -13.2%.
Under `CC(=O)N1c2ccc(S(=O)(=O)NCCC(=O)N(C)C3CCCCC3)cc2CC1C` (stereo not given) stands 4.56%; under `Cc1ccccc1NC(=O)CSc1nc2ccc(Nc3nc(N4CCOCC4)nc(N4CCOCC4)n3)cc2s1`, -6.48%; under `CCOc1ccc(/C=N/OCC(=O)NCc2cccs2)cc1`, -4.83%.
Regarding `O=C(Nc1ccc(-c2cscn2)cc1)C1CCCN(Cc2ccc(CO)o2)C1` (stereo not given), the activity change, negative = inhibition is 14.3%.
As to `Cc1ccc(S(=O)(=O)n2cnc3ccccc32)c(C)c1`, the activity change, negative = inhibition was 2.16%.
Turning to `CSc1ccc(CNC(=O)c2ccc(NC(=O)C3=CSCCO3)cc2)cc1`, the activity change, negative = inhibition was 17.8%.
With `COc1cc(NC(=O)c2cc([N+](=O)[O-])ccc2Br)ccc1NC(=O)c1ccco1`, the activity change, negative = inhibition is -16.5%.
As for `Cc1cc(C(=O)NC2CCCc3c2cnn3-c2cccc(C)c2C)c(C)o1` (stereo not given), the activity change, negative = inhibition was -79.3% (active).
For the compound `COCCn1c(Cc2cccn2C)nnc1SCC(=O)Nc1nccs1`, the activity change, negative = inhibition is 4.54%.
In the case of `CN(C)c1ccc(S(=O)(=O)NCC(=O)NCC2CCCCC2)cc1[N+](=O)[O-]`, the activity change, negative = inhibition is 6.75%.
For the compound `CS(=O)(=O)N(CC(=O)Nc1ccc(Cl)c(Cl)c1)C1CCCCC1`, the activity change, negative = inhibition is 15.8%.
In the case of `Cn1nccc1C(=O)NC1CCCc2c1cnn2-c1ccc(F)cc1F` (stereo not given), the activity change, negative = inhibition was -37.7%.
Under `CNC(=O)C1CCN(S(=O)(=O)c2c(C)noc2/C=C/c2cccc(C)c2)CC1` stands 9.08%; under `NS(=O)(=O)c1cc(C(=O)NCCOc2ccccc2)c(Cl)cc1Cl`, 8.26%; under `CCOC(=O)C1(CC2CCCCO2)CCN(Cc2nc(-c3cccs3)oc2C)CC1` (stereo not given), -7.01%.
Regarding `C=CC1(C)CC(=O)C2(O)C(C)(O1)C(OC(C)=O)C(O)C1C(C)(C)CCC(O)C12C` (stereo not given), the activity change, negative = inhibition is 107%.
As to `Cc1ccc(Nc2nc(N)nc(CN3CCN(Cc4ccccc4)CC3)n2)cc1Cl`, the activity change, negative = inhibition was 5.19%.
In the case of `CCOc1ccc(N(CC(=O)NC2CCCCCC2)S(=O)(=O)c2c(C)[nH]c(=O)[nH]c2=O)cc1`, the activity change, negative = inhibition is -10.6%.
Then `O=C(CO/N=C/c1ccc(OC(F)F)cc1)NCc1ccc(F)cc1`, with -73.2% (active).
In the case of `COc1cc(/C=C(/NC(=O)c2ccc(Cl)cc2Cl)C(=O)O)cc(OC)c1OC`, the activity change, negative = inhibition is -0.961%.
Regarding `Cc1sc2ncn(CC(=O)NCCCC(=O)N3CCN(c4ccccc4F)CC3)c(=O)c2c1C`, the activity change, negative = inhibition is 3.65%.
Under `CCOC(=O)c1ccc(NC(=O)c2nc[nH]c2C(=O)N[C@@H](CCCCNC(=O)OC(C)(C)C)C(=O)OC(C)(C)C)cc1` stands -6.71%; under `O=C(COC(=O)COc1cccc(F)c1)NCC1CCCCC1`, 8.58%.
Then `CC1CCCCC1NC(=O)CO/N=C/c1ccc(OC(F)F)cc1` (stereo not given), with -11.3%; and `Cc1cc(C#N)c(SCC(N)=O)nc1-c1ccc(F)cc1`, with -75.8% (active).
As for `COc1cccc(CNS(=O)(=O)c2ccc3c(c2)CC(C)N3C(C)=O)c1` (stereo not given), the activity change, negative = inhibition is -6.62%.
For the compound `CCOc1ccc(NC(=O)c2ccccc2NS(C)(=O)=O)cc1`, the activity change, negative = inhibition is 5.45%.
Regarding `CCc1nn(CC(=O)N2CCN(c3cc(C)ccc3C)CC2)c(=O)c2cc3occc3n12`, the activity change, negative = inhibition is 12.8%.

The record behind these values is PubChem BioAssay AID504810 (National Center for Advancing Translational Sciences (NCATS), 2011).
